Experimental data as given in ChEMBL document CHEMBL4513216, “Probing the Open Global Health Chemical Diversity Library for Multistage-Active Starting Points for Next-Generation Antimalarials” (ACS Infect Dis, 2020).
In all, about 69,000 compounds went through this assay and about 8,600 (12%) showed an effect of 50% or more. The entries come from a sample that favours strong results as a whole.

Each compound was assayed on Plasmodium berghei (assay: Screen against P. berghei liver stage (PbLuc), transformed with Luciferase, at 10uM). Settings: tested at 10 uM.
Assay type: functional, HepG2

| Structure (SMILES) | INHIBITION |
| --- | --- |
| Cc1nn(C)c2c(N3CCCC3)nc(C3CC3)nc12 | 34.5% |
| Cc1cnc(C(=O)N2CCCC(n3nc(C)nc3C)C2)cn1 (centres undefined) | 7.12% |
| COc1cc(C(=O)Nc2nc(C)no2)ccc1C | 63.6% |
| Cc1cccc(C(=O)N2C[C@@H](OCc3ccncc3)[C@@H]3OCCC[C@@H]32)n1 | -69.9% |
| CN1CCN(C2CCN(C(C(N)=O)c3ccccc3)CC2)C1=O (centres undefined) | 20.9% |
| CC(C)N1CCOCC2(CN(Cc3nccs3)CCO2)C1 (centres undefined) | 10.3% |
| CN1CC[C@]2(CN(Cc3cccs3)C[C@H]2c2ccccc2)C1=O | 24.9% |
| Cc1ccc2c(c1)[C@@H](CC(=O)N(C)C)CCO2 | 14.5% |
| Cc1cccc(CNC2CC3(CCN(CCO)CC3)c3ccccc32)n1 (centres undefined) | 52.1% |
| O=C(c1ccc(NCc2cccc(F)c2)cc1)N1CCC(CO)CC1 | -92.5% |
| C[C@@H](CO)Nc1cc(-c2cn[nH]c2)ncn1 | 20.4% |
| CN1CCN([C@@H]2CCN(CC3CCOC3)[C@H]2Cc2cnn(C)c2)CC1 (some centres undefined) | -10.5% |
| Cc1c(C)n(Cc2ccncc2)c2nc3c(c(N)c12)CCCCC3 | 70.3% |
| Cn1cnc2c1C(C(=O)N1CCCO1)N(C(=O)c1ccccc1)CC2 (centres undefined) | 70.4% |
| Cn1cc(C(C)(O)CNc2ccc(Cl)c(C#N)n2)cn1 (centres undefined) | -10.7% |
| Cn1nc(C(=O)NC2CC(C)(C)NC(C)(C)C2)cc1NC(=O)C1CC1 | 21.8% |
| COCc1cccc(CNC(=O)CNc2ccccc2C(C)=O)c1 | 11.4% |
| O=C(c1cnccn1)N1C[C@@H]2[C@@H](C1)OCC(=O)N2CC1CCCC1 | 91.9% |
| CCC(C(=O)N(Cc1ccccc1OC)C1CC1)n1cccn1 (centres undefined) | 61% |
| CS(=O)(=O)Cc1ccc(C(=O)NCc2ccc(Cl)cc2Cl)cc1 | 29.4% |
| COc1ccccc1CNC(=O)C(C)N1CC(n2nc(C)cc2C)C1 (centres undefined) | 6.27% |
| FC1(F)CCN(Cc2ccccn2)CC12CCN(c1ncccn1)C2 (centres undefined) | 47.5% |
| CC(C(=O)NCC(C)(C)c1ccc(Br)cc1)n1cncn1 (centres undefined) | 23.1% |
| CN(C)S(=O)(=O)c1ccc(=O)n(CC2CCCO2)c1 (centres undefined) | -28.9% |
| CC(=O)c1nn(-c2cccc(Cl)c2)c(C)c1C(C)=O | 12.3% |
| CCOCC1c2c(ncn2C)CCN1C(=O)c1ccoc1 (centres undefined) | -3.17% |
| CCc1nnc2n1CCN(CC(O)c1ccc3c(c1)OCCO3)C2 (centres undefined) | 22.333% |
| Cc1ccsc1CNCc1c(C(C)C)nn(C)c1N1CCOCC1 | 9.52% |
| Cn1cc(CN2CC(C(=O)Nc3ccccc3)C3(CCOCC3)C2)cn1 (centres undefined) | 48.2% |
